Here are results for 64 compounds from PubChem BioAssay AID588342 (National Center for Advancing Translational Sciences (NCATS), 2011).

The campaign covered roughly 360,000 compounds. About 25,000 (6.9%) were called active. Roughly 9% stayed inconclusive and do not appear here. The call rests on the fitted dose curve; in most records, active means well fitted inhibition curve with a large enough effect; inconclusive means small, poorly fitted or top-dose-only effect; inactive means flat fitted curve, though single readings scatter. What follows is part of a selection rich in actives, with near analogues and random picks from the rest.
Potency means the concentration at half of the fitted maximal effect.

For the assay, the target named is Luciferin 4-monooxygenase (Photinus pyralis) (UniProt P08659). The assay is described as follows: qHTS profiling assay for firefly luciferase inhibitor/activator using purifed enzyme and Km concentrations of substrates (counterscreen for miR-21 project). Further: nearly all actives have a fitted effect of over 55% in size.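 On activity change, negative = inhibition: plate controls were vehicle for no effect and reference inhibitor for full effect.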 The note with it: purified FLuc, luminescence inhibition; series mostly up to 57.5 µM; activity change, negative = inhibition: at the top concentration. In short, it runs like this: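 Purified P. pyralis luciferase (10nM final) with 10uM D-luciferin and 10uM ATP (Km levels) in 50mM Tris acetate pH 7.5, 10mM Mg acetate, 0.01% Tween-20, 0.05% BSA; qHTS 6-point titration, ~60 µM downward; luminescence read.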
Luciferin 4-monooxygenase (Photinus pyralis), sequence (P08659 whole entry, looked up): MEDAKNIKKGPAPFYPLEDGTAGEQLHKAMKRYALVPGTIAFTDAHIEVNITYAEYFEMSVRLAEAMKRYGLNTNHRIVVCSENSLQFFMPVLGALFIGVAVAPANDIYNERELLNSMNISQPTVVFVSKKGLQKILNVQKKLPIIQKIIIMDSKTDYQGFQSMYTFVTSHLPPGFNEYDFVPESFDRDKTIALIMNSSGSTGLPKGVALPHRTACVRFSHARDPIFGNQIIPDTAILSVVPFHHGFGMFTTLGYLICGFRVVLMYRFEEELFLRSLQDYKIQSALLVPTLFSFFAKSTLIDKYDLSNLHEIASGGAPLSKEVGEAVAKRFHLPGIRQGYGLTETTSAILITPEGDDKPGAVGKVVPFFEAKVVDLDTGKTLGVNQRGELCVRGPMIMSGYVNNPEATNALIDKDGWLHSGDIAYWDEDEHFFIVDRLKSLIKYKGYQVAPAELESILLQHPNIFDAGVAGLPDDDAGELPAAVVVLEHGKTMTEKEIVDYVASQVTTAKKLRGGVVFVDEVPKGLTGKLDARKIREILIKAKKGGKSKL
(Quantitative high-throughput screening tests each substance at several concentrations.)
As for `Cc1cc(C)c2nc(NC(=O)C3CCCO3)sc2c1` (centres undefined), the Potency is 3.79 µM (active).

`O=C(CN(CC1CCCO1)C(=O)CNS(=O)(=O)c1ccc(F)cc1)NCc1ccco1` (centres undefined): the “activity change, negative = inhibition” value is -0.026% (inactive). Still for that read-out and setting: next, `CC(=O)N1CCCc2cc(S(=O)(=O)N3CCC(C(=O)NCc4ccc(C)cc4)CC3)ccc21`: 0.565% (inactive); `CCOc1c(CNCc2ccc(C(=O)O)cc2)cccc1OC`: -0.885% (inactive). Same read-out and setting: the same measure for `O=S(=O)(c1cccs1)N1CCc2ccccc2C1`: 2.65% (inactive); for `COC(=O)c1sccc1NC(=O)COc1ccc(Cl)cc1`: -15.4% (inactive).

Regarding `CSc1ccc(NC(=O)/C=C/C(=O)O)cc1`, the Potency entry is “inactive”. Turning to `Cc1ccc(S(=O)(=O)N2CCC(C(=O)Nc3cc(C)ccc3C)CC2)cc1`, the “activity change, negative = inhibition” value is -1.47% (inactive). The same measure, in the same setting: the same measure for `O=C(CSc1nnc(-c2ccncc2)n1-c1ccc(Cl)cc1)Nc1ccc(C(=O)O)cc1`: -4.75% (inactive).

Take `COc1ccc(-n2ccn(CC(=O)Nc3ccc(C)c(C)c3)c(=O)c2=O)cc1OC`: the “activity change, negative = inhibition” value is -7.6% (inactive).

In the case of `CC(C)Cc1nnc(NC(=O)CCNC(=O)c2ccccc2Cl)s1`, the “activity change, negative = inhibition” value was -0.694% (inactive). Same read-out and setting: next, `COc1ccc(C(=O)CCC(=O)Nc2cccnc2)c(OC)c1`: -7.14% (inactive); `O=C(O)CC/C(=C\c1cc2c(cc1Br)OCO2)c1nc2ccccc2s1`: -2.88% (inactive). Turning to `COc1ccc(CNC(=O)CSc2n[nH]c(-c3ccc(F)cc3)n2)cc1`, the “activity change, negative = inhibition” value was -15.8% (inactive). The same measure, in the same setting: next, `C#CCOc1ccc(C2CC(=O)Nc3c2c(C)nn3-c2nc(C)cc(C)n2)cc1` (centres undefined): -14% (inactive); `CC(=O)Nc1ccc(S(=O)(=O)N2CCn3cccc3C2C)cc1` (centres undefined): -1.34% (inactive). For the compound `Cc1ccc(NC(=O)CC2S/C(=N/N=C3\CCCc4ccccc43)NC2=O)cc1` (centres undefined), the “activity change, negative = inhibition” value was 3.18% (inactive).

For `COc1ccc(N(C)C(=O)C2CCN(S(=O)(=O)c3cc(Br)cc4c3N(C(C)=O)CC4)CC2)cc1`, the “activity change, negative = inhibition” value was -2.94% (inactive). Still for that read-out and setting: the same measure for `Cc1ccc(C(=O)N/C(=C/C=C/c2ccccc2)C(=O)NCc2ccco2)cc1`: -6.44% (inactive); for `COC(=O)c1ccccc1NC(=O)Cn1c(=O)n(-c2cccc(C(F)(F)F)c2)c(=O)c2c(C)c(C)sc21`: -7.45% (inactive). Consider `O=C(Cn1nnc2ccccc2c1=O)Nc1cc(C(F)(F)F)ccc1N1CCOCC1`, for which the “activity change, negative = inhibition” value was -0.915% (inactive). On the same count and under the same terms, next, `O=C(CSc1nnc2c(n1)[nH]c1ccccc12)NC1CCCCC1`: -1.35% (inactive); `CCCS(=O)(=O)N1CCC(n2c(C(F)(F)F)nc3cccnc32)CC1`: -6.09% (inactive); `CCOc1ccc(C(=O)CCC(=O)Nc2ccncc2)cc1`: -4.1% (inactive). As for `COc1ccc(C)cc1NC(=O)CCCN1C(=O)NC(C)(C)C1=O`, the “activity change, negative = inhibition” value is 5.36% (inactive). Regarding `COCCn1c(SCC(=O)Nc2cc(Cl)ccc2OC)nc2c(c1=O)SC(C)C2` (centres undefined), the “activity change, negative = inhibition” value was 2.83% (inactive). In the case of `N#CC(C#N)=CN=c1ccn(Cc2ccc(Cl)cc2Cl)cc1`, the “activity change, negative = inhibition” value was 0.66% (inactive). On to `Cc1cc(NC(=O)c2ccc(-c3ccc(Cl)cc3)o2)cc(-c2nc3ncccc3o2)c1O`, for which the “activity change, negative = inhibition” value was 3.37% (inactive). For `Clc1ccc(-c2cc(-c3ccccn3)on2)c(Cl)c1`, the Potency is 0.0757 µM (active). For `O=C(CSC(=S)N1CCCCC1)c1c(F)cccc1F`, the Potency is 2.13 µM (active). Consider `COc1ccc(Cl)cc1S(=O)(=O)N1CCC(c2ccncc2)CC1`, for which the “activity change, negative = inhibition” value is -1.34% (inactive). Still for that read-out and setting: the same measure for `Cc1cccc(OCCSc2nc3ccc(NC(=O)COc4ccccc4C)cc3s2)c1`: -4.35% (inactive); for `CC(C)C(=O)Nc1ccc2oc(=O)ccc2c1`: -0.984% (inactive). For the compound `S=c1[nH]nc(-c2cccs2)n1/N=C/c1cn(-c2ccccc2)nc1-c1ccc(Cl)cc1`, the “activity change, negative = inhibition” value was 2.83% (inactive). Regarding `NS(=O)(=O)c1ccc(NS(=O)(=O)/C=C/c2ccccc2)cc1`, the “activity change, negative = inhibition” value is 14.2% (inactive). Consider `O=C(COc1ccc2oc3c(c2c1)CCCC3)Nc1ccccn1`, for which the Potency was 1.07 µM (active). `CCOC(=O)c1c(C)oc2nc(C)nc(Nc3ccc(CC)cc3)c12`: the “activity change, negative = inhibition” value was -5.35% (inactive). The same measure, in the same setting: the same measure for `O=C(C1COc2ccccc2O1)N(Cc1cccnc1)c1nc2c(F)cc(F)cc2s1` (centres undefined): -10.3% (inactive); for `COc1ccc(S(=O)(=O)n2cnc3ccccc32)c(C)c1`: 4.47% (inactive); for `O=C(CCNC(=O)Cn1ccc2ccccc2c1=O)NCCC1=CCCCC1`: -4.15% (inactive). As to `Cc1cc(C)c2sc(NC(=O)c3ccc(S(=O)(=O)N4CCCC4)cc3)nc2c1`, the “activity change, negative = inhibition” value was -1.89% (inactive).

`COc1ccc(CCNC(=O)c2ccc3c(c2)sc2nc(-c4ccc(C)cc4)cn23)cc1OC`: the “activity change, negative = inhibition” value was -0.481% (inactive). As for `Cc1ccc(Nc2nc(Cl)c(C=O)s2)cc1`, the Potency is 12 µM (active). Same read-out and setting: next, `CC(C)c1ccc(-c2noc(C3CCCN(S(C)(=O)=O)C3)n2)cc1` (centres undefined): 19 µM (active). Regarding `Fc1ccc2nc(Nc3nc4c(s3)CCCC4)sc2c1`, the Potency was 3.01 µM (active).

As for `Cc1cc(=O)c2cc(C(=O)Nc3cccc(C)c3C)ccc2[nH]1`, the “activity change, negative = inhibition” value was -4.94% (inactive). Consider `Cc1cc(C)cc(NC(=O)CN2C(=O)c3ccccc3C2=O)c1`, for which the “activity change, negative = inhibition” value is -1.43% (inactive). In the case of `Cc1nn(C(=O)c2ccoc2C)c(N)c1-c1ccccc1`, the Potency was 10.7 µM (active). For `Cc1ccc(S(=O)(=O)NNC(=S)NC(C)(C)C)cc1`, the “activity change, negative = inhibition” value is 1.48% (inactive). As to `Cc1ccc2nc(-c3ccc(NC(=O)c4cccnc4)cc3)oc2c1`, the Potency is 5.36 µM (active). As for `Cc1ccc(C)c(C(=O)COC(=O)Cn2[nH]c(=O)c3ccccc3c2=O)c1`, the “activity change, negative = inhibition” value is 0.823% (inactive). With `O=C(NC(=S)Nc1cccc(-c2ccc(CO)o2)c1)c1cccs1`, the Potency is 19 µM (active). Take `Cn1c(SCC(=O)c2ccccc2)ncc(C(=O)Nc2ccc(F)cc2)c1=O`: the “activity change, negative = inhibition” value is -4.55% (inactive). In the case of `CCS(=O)(=O)N1CCc2cc(C(=O)NCc3ccc(C)cc3)ccc21`, the “activity change, negative = inhibition” value is -5.13% (inactive).

`C/C(=N\NC(=O)COc1c(C)cccc1C)c1cccs1`: the “activity change, negative = inhibition” value was 6.97% (inactive). In the case of `O=C(N/N=C/c1ccc(Cl)c(Cl)c1)c1ccc2nc[nH]c2c1`, the Potency is 13.5 µM (active). `COc1ccccc1N1CCN(C(=O)c2c(-c3c(Cl)cccc3Cl)noc2C)CC1`: the “activity change, negative = inhibition” value was 4% (inactive).

As to `O=C(c1cc(-c2ccc(Cl)s2)nc2ccccc12)N1CCOCC1`, the Potency was 23.9 µM (active). Regarding `O=C(Nc1ccccn1)C1CCN(S(=O)(=O)c2ccc3c(c2)OCCO3)CC1`, the Potency is 19 µM (active).

In the case of `Cc1ccc(S(=O)(=O)N(NC2=NS(=O)(=O)c3ccccc32)C(=O)c2ccccc2)cc1`, the “activity change, negative = inhibition” value was 7.5% (inactive).

As to `O=C(Cn1cnc2c(cnn2-c2ccc(F)cc2)c1=O)NCCc1ccccc1`, the “activity change, negative = inhibition” value was 0.0901% (inactive). On the same count and under the same terms, the same measure for `COc1ccccc1NC(=O)c1oc2ccccc2c1NC(=O)C(C)C`: -2.09% (inactive); for `COc1cc(/C=N\Nc2ccc([N+](=O)[O-])cn2)ccc1OCC(=O)O`: -16.9% (inactive).

As to `COc1ccc(C2CC(c3cccs3)=NN2c2ccc(F)cc2)cc1OC` (centres undefined), the “activity change, negative = inhibition” value was -19.9% (inactive).
